# High-throughput results as filed in PubChem BioAssay.
# A3G deaminase: inhibitors of human APOBEC3G DNA deaminase. 0.28% of 330,000 active. recombinant A3G, ssDNA deamination FAM/TAMRA fluorescence. AID 493012. Q9HC16. inhibition, % at 20 µM;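 active = inhibition of at least 40% at 20 µM, with no more than 30% in the related APOBEC3A deaminase screen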;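 note: plate controls were DMSO wells with A3G for no effect and wells lacking A3G enzyme for full effect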
# Target sequence (Q9HC16 whole entry, looked up): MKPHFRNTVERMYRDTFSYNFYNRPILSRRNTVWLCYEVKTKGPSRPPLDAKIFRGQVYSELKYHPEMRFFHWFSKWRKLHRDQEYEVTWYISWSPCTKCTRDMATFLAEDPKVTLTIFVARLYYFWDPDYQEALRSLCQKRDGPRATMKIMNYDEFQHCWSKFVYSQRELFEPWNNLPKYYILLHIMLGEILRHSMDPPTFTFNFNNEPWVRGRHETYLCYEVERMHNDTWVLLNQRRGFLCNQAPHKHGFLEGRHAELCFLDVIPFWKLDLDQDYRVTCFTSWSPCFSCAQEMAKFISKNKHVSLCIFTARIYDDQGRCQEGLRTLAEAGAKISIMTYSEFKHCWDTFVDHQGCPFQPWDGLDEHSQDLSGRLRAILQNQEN
# Wnt bcat act: activators of Wnt/beta-catenin signaling | Wnt/beta-catenin reporter cell assay, activator, plate reader | activation, % at 9.35 µM | 1.2% of 300,000 active | AID 743398; in the data active = activation above about 30%, passing the limit was not always enough; inconclusive = no clear call, values can overlap the other calls;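 note: 0% = neutral control wells and 100% = positive control wells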
# MITF TRPM1 HTS: MITF TRPM1 promoter activation in melanoma cells; 0.75% of 300,000 active; SK-MEL-5 TRPM1-promoter luciferase, 24 h; % of positive control, neutral wells = 0; activation, % at 12.5 µM;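 active = mean activation of at least 80% with every replicate also reaching 80%; inconclusive = mean reaches 80% but some replicate falls short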;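 note: 0% = neutral control wells and 100% = parthenolide positive control wells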
# esBAF inh: inhibitors of esBAF chromatin remodeling in mouse ES cells; Bmi1-luciferase knock-in reporter, 24 h; 100% = twice the neutral-well signal; reporter increase, % at 12.5 µM; 2% of 350,000 active; AID 602393; in the data active = activation above about 40%; inconclusive = no clear call, values can overlap the other calls;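 note: 0% = median of the plate's neutral control wells and 100% = double that signal; a rise in the Bmi1 reporter signal indicates esBAF inhibition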
# A3A deaminase: human APOBEC3A DNA deaminase inhibition; recombinant A3A, FAM/TAMRA ssDNA deamination fluorescence; inhibition, % at 20 µM; 0.41% of 330,000 active; AID 493011;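 active = at least 40% inhibition at 20 µM here, with at most 30% in a related deaminase screen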;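 note: plate controls were A3A with DMSO for no effect and wells lacking A3A enzyme for full effect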
# Target sequence (P31941 whole entry, looked up): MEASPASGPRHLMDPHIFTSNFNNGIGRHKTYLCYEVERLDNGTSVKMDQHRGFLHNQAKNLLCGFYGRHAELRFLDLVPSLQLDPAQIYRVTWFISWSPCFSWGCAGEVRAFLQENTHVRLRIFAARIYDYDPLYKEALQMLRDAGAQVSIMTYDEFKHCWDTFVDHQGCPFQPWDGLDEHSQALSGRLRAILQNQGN
# PHOSPHO1 inh: PHOSPHO1 (human) inhibition. AID 1565. inhibition, % at 13.3 µM. Q8TCT1. 1.1% of 290,000 active. recombinant PHOSPHO1, absorbance phosphatase assay; in the data active = inhibition above about 60%
# * marks the source's active call; other numbers are inactive results; ? = inconclusive; . = no result given. Sampled rows, rich in hits. Any-hit rate of the full collection: about 3.6%.
SMILES,A3G deaminase,Wnt bcat act,MITF TRPM1 HTS,esBAF inh,A3A deaminase,PHOSPHO1 inh
CCOC(=O)c1sc(Nc2nc3c(OC)cccc3s2)nc1C,-2,.,1,67*,-1,20
CCCCN(C)C(=O)c1cc2cc3ccc(OC)cc3nc2o1,-4,1,41,?,4,38
CCOC(=O)c1cc(-c2ccccc2)sc1N,-2,.,61,.,-9,-26
C[C@@H]1CCCCO[C@H](CN(C)Cc2ccccc2)[C@@H](C)CN([C@H](C)CO)C(=O)c2cc(NS(=O)(=O)c3ccc(F)cc3)ccc2O1,.,.,.,-4,.,.
COc1cccc(C=NNC(=S)NC2CC3CCC2C3)c1O (stereo not drawn),.,37*,.,.,.,.
Cc1nc(N)sc1-c1csc(Nc2ncccn2)n1,.,26,-41,.,.,-106
COc1ccc(Nc2nnc(SCC(=O)c3cc(C)n(CC4CCCO4)c3C)s2)cc1 (stereo not drawn),-4,10,.,10,0,98*
CC(=O)CSc1nc2cc3c(cc2cc1C#N)OCCO3,7,11,-23,.,-3,-8
O=C(CSc1nc2ccccc2[nH]1)c1ccc(Cl)s1,-2,.,40,.,4,103*
O=C(CCCC(=O)c1ccccc1)NCCc1ccccc1,-3,4,-4,-7,-1,-3
C[C@H]1CCCCO[C@@H](CN(C)C(=O)c2ccccc2)[C@@H](C)CN([C@@H](C)CO)C(=O)c2cc(NS(C)(=O)=O)ccc2O1,.,.,.,1,.,.
COCCn1c(C)cc(C(=O)CSc2nncn2-c2ccccc2)c1C,1,7,.,26,1,95*
COc1ccccc1-c1nc(-c2ccc(Br)cc2)no1,-4,.,76,54*,-2,-11
O=C1CCCN1CCCNc1ncnc2c1cnn2-c1ccc(Cl)cc1,-12,8,24,42*,-2,16
Cc1nc2sc(C(=O)c3ccccc3)c(N)c2c(C)c1C,-9,7,6,.,-4,18
CCSc1nnc(NC(=O)COc2ccccc2[N+](=O)[O-])s1,-1,5,22,49*,1,5
CCc1nc2ccccc2n1Cc1ccc(OC)c(OC)c1,-7,-4,-15,0,-9,-14
O=C(CCCOc1ccccc1)N1CCN(S(=O)(=O)c2ccc(Cl)cc2)CC1,8,0,-2,-2,0,.
Cc1cccc(NC(=O)NC(=O)c2ccccc2)n1,-5,37*,43,.,-1,42
COc1cccc(C(=O)Nc2ccc3c(C)cc(=O)oc3c2)c1,-7,33*,20,34,-4,16
Cc1ccc(Sc2cc(C)nc(-c3ccccn3)n2)cc1,-5,33*,.,.,-2,8
O=C(Nc1ccccn1)Nc1cccs1,-5,.,56,55*,0,29
CCC(=O)Nc1nnc(SCC(=O)NCC2CCCO2)s1 (stereo not drawn),-6,-1,-5,-10,2,10
C[C@@H]1CCCCO[C@H](CN(C)C(=O)Nc2cccc3ccccc23)[C@@H](C)CN([C@@H](C)CO)C(=O)c2cc(NC(=O)Cc3ccccc3)ccc2O1,.,.,.,-1,.,.
CC(=O)Nc1ccc2nc(-c3ccccn3)[nH]c2c1,1,36*,44,33,0,-5
SMILES,A3G deaminase,Wnt bcat act,MITF TRPM1 HTS,esBAF inh,A3A deaminase,PHOSPHO1 inh
C[C@H]1CN([C@@H](C)CO)C(=O)Cc2cc(NC(=O)Cc3cn(C)c4ccccc34)ccc2O[C@@H]1CN(C)C(=O)Nc1ccc(F)cc1,.,.,.,1,.,.
Cc1ccc(SCC(=O)Nc2ccc(N3CCN(C)CC3)c(F)c2)cc1,2,40*,.,30,3,11
Cn1c(CSCc2ccc(Cl)cc2)nnc1SCC(=O)Nc1nc2ccccc2s1,4,0,-5,2,1,73*
Cc1cc(C(=O)CSc2n[nH]c(N)n2)c(C)n1-c1ccc(F)cc1,-9,28,50,31,0,-3
O=C(C1CC1)N1CC[C@@H]2[C@H]1c1cc(Br)ccc1N[C@@H]2CO,.,.,.,47*,.,.
COc1ccc(C(=O)Nc2ccc(C(F)(F)F)n(C)c2=O)cc1,1,63*,28,.,2,6
CC(C)NC(=O)N(C)C[C@@H]1Oc2ccc(NC(=O)C3CCCCC3)cc2C(=O)N([C@@H](C)CO)C[C@@H]1C,.,.,.,1,.,.
C[C@@H](NC(=O)[C@@H]1N[C@@H]2c3ccc(C4=CCCCC4)c(=O)n3C[C@@H]2[C@H]1CO)c1ccccc1,.,.,.,-3,.,.
Cc1occc1C(=O)NNC(=O)c1ccc(F)cc1,-3,-1,.,6,1,-7
Cc1cccc(S(=O)(=O)N[C@H]2CC[C@@H](CCNC(=O)c3cnccn3)O[C@H]2CO)c1,.,.,.,4,.,.
COc1ccc2nc(NC(=O)c3ccoc3C)sc2c1,-3,12,25,-23,-1,-11
CCOC(=O)c1ccc(N/C=C/C(=O)c2ccc(OC)c(OC)c2)cc1,-3,.,-2,12,3,22
C[C@@H]1CN([C@H](C)CO)C(=O)c2cccc(NC(=O)C3CCOCC3)c2O[C@H]1CN(C)C(=O)Nc1ccc(F)cc1,.,.,.,4,.,.
Brc1ccc(/C=N/Nc2ccccc2)cc1,1,11,84*,.,0,-2
Cc1ccc(S(=O)(=O)N(C)C[C@H]2Oc3c(NS(=O)(=O)c4cccs4)cccc3C(=O)N([C@H](C)CO)C[C@H]2C)cc1,.,.,.,4,.,.
CC1CCCCC1NC(=O)c1ccc2c(c1)OCCO2 (stereo not drawn),1,29,45,33,0,.
Cc1ccc(C)c(NC(=O)CSc2nccn2Cc2ccco2)c1,-8,7,31,56*,-7,43
Nc1nnc(/C=C/c2ccccc2Cl)s1,-5,55*,.,.,2,46
Cc1ccc(/C=N/Nc2ncnc3nc[nH]c23)cc1,-5,47*,74,0,0,-16
O=C(C[C@@H]1C=C[C@H](NS(=O)(=O)c2ccc(F)cc2)[C@H](CO)O1)NCCc1ccncc1,.,.,.,4,.,.
CCCCCCCSc1nnc(-c2ccccc2N)c(=O)[nH]1,-1,-1,7,-5,-1,-14
CC(=O)c1csc(Nc2ccccc2Cl)n1,-3,1,.,.,-1,37
OCc1c(OCc2cccc(F)c2)ccc2ccccc12,-2,7,32,63*,-2,8
